Sampled rows, rich in hits. Any-hit rate of the full collection: about 12%.
Sm TGR inh: qHTS Assay for the Inhibitors of Schistosoma Mansoni Peroxiredoxins; 360,000 compounds, 3% hits; Potency, µM (doses to about 114 µM), for the others: at the top dose activity change, negative = inhibition, usual class: inhibitors; purified TGR, DTNB reduction, TNB absorbance 405 nm; active means well fitted inhibition curve with a large enough effect; inconclusive means small, poorly fitted or top-dose-only effect; inactive means no such curve, though single readings can be large or run the other way; further: potency means the concentration at half of the fitted maximal effect; on the % scale 0 is the no-effect control and ±100 the full control effect; nearly all actives have a fitted effect of over 60% in size
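First, TGR (20 nM dispensed) and NADPH were mixed with compound. Second, a 15 min room-temperature incubation followed. Third, further NADPH and then DTNB were added to start the reaction. Finally, TNB absorbance was monitored kinetically.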
Shiga inhibitor: A qHTS for Small Molecule Inhibitors of Shiga Toxin; Vero cells, Shiga toxin protein synthesis inhibition reporter; inhibition, % at 38.7 µM; 290,000 compounds, 9.2% hits; AID 2315, 2010; in the data active means inhibition mostly above about 28%, no sharp cut-off; inactive means mostly below about 43%; further: 0% is about no effect
CHX counter: Cycloheximide Counterscreen for Small Molecule Inhibitors of Shiga Toxin | cell reporter, cycloheximide protein synthesis inhibition counterscreen | max response, % | 300,000 compounds, 12% hits | AID 2314, 2010; in the data active means max response mostly above about 13%, no sharp cut-off; inactive means mostly below about 14%; further: read at 38.3 µM for the half of the compounds with a filed dose; 0% is about no effect
FMDV antiviral: High Throughput Screening for Foot and Mouth Disease Virus Antivirals; FMDV antiviral cell-based qHTS; Potency, µM (titrated, usually from 57.9 µM), for the others: at the highest dose activity change, negative = inhibition, actives largely listed as inhibitors; 410,000 compounds, 1.2% hits; AID 1159524, 2015; calls by dose curve; tested in HEK293T cells; further: read-out not given here; potency means the concentration at half of the fitted maximal effect; on the % scale 0 is the no-effect control and ±100 the full control effect; nearly all actives have a fitted effect of over 45% in size
Numbers without * were called inactive; u = inconclusive; x = no result given.

SMILES	Sm TGR inh	Shiga inhibitor	CHX counter	FMDV antiviral
CCOc1ccc(NC(=O)c2cccs2)c([N+](=O)[O-])c1	17.8%	120.4*	87.4*	65.7%
COc1ccccc1Oc1ncnc2c1oc1ccccc12	-0.7%	22.6	21.0*	-9.4%
CN1CCN(c2ccc(NC(=O)c3ccc4c(c3)OCCO4)cc2)CC1	x	81.0*	36.1*	14.8%
CC(=NNS(=O)(=O)c1ccc([N+](=O)[O-])cc1)c1ccc(C)cc1	x	x	x	49.7%
Cn1cc(/C=C2/SC(=O)N(c3ccccc3)C2=O)c2ccccc21	0.0%	43.4	24.8*	33.7%
O=C(N/N=C/c1cccnc1)c1cccc(F)c1	9.1%	23.0*	19.9*	29.3%
CCCOc1cccc(OCCSc2nc(C)cc(=O)[nH]2)c1	0.0%	31.2	46.0*	23.6%
Nc1nc2ccccc2n1C(=O)c1ccccc1	x	-14.2	2.5	-45.5%
Cc1ccc(/C=N/NC(=O)c2ccncc2)s1	-0.5%	19.6	14.8	16.1%
Cc1cc(/C=C(\C#N)C(=O)Nc2ccc(F)cc2)c(C)n1-c1ccc(N2CCOCC2)c([N+](=O)[O-])c1	9.7%	-2.4	-2.5	u
CCN(CC)c1ccc(/C=C/[N+](=O)[O-])cc1	-19.8%	28.6	11.6*	u
CN(C)c1ccc(/C=N\NC(=O)CC#N)cc1	0.7%	34.8*	29.8	9.0%
Cn1cccc1/C=C1\SC(=O)N(c2ccccc2)C1=O	1.0%	63.2*	52.2*	20.0%
CC(C)CNC(=O)C1=CC(c2ccc3c(c2)OCO3)=NS(=O)(=O)N1C	-5.0%	x	x	19.7%
CC(=O)c1ccc(C#CC(C)(C)O)s1	0.0%	-0.5	12.7	-3.2%
CCOC(=O)C1=C(COC(=O)/C=C/c2ccccc2F)NC(=O)NC1C (stereo not given)	-2.9%	x	x	-13.1%
O=C(Nc1cc(Cl)cc(Cl)c1)c1cccc(OC(F)F)c1	35.8%	17.4	14.9*	39.8µM*
CC(=O)N(/N=C1/C(=O)Nc2ccccc21)c1ccccc1	u	43.9*	28.1*	15.4%
C=CC(=O)Nc1sc2c(c1C(N)=O)CCCC2	39.8µM*	x	x	u
O=C(Nc1cc(F)ccc1F)N1CCC(CN2CCOCC2)CC1	-0.1%	x	x	-10.5%
Cc1ccc(S(=O)(=O)Nc2cc(C)c(O)c(S(=O)(=O)c3ccc(C)cc3)c2)cc1	44.7µM*	11.3	-3.9	60.4%
CCN(CC)c1ccc(NC(=O)c2cc(Cl)ccc2OC)cc1	-7.3%	7.1	8.3	4.9%
Clc1ccc(Cc2nnc(-c3ccccc3Br)o2)cc1	-2.8%	38.8*	21.8*	36.8%
COc1ccc(/C=N/NC(=O)CSc2ccccn2)cc1OC	15.4%	29.9*	23.0*	42.6%
O=C(NCCO)c1ccc2c3n(nc2c1)-c1ccc(Cl)cc1CO3	-5.3%	79.2*	54.1*	36.9%
SMILES	Sm TGR inh	Shiga inhibitor	CHX counter	FMDV antiviral
COc1ccccc1-c1nc2c(c(SCc3cccc(Cl)c3)n1)Cc1c(CO)cnc(C)c1O2	-2.1%	x	x	u
COc1ccc(C2C(=O)N(C3CCCCC3)CC(=O)N2CCc2ccc(OC)c(OC)c2)cc1 (stereo not given)	4.7%	x	x	-4.6%
CN1C(=O)c2oc3ccccc3c(=O)c2C1c1ccncc1 (stereo not given)	44.7µM*	21.2	-1.1	-6.0%
CN1CC(=O)N(CC(=O)Nc2ccc(N(C)C)cc2)c2ccccc2C1=O	50.1µM*	26.3	8.3	-7.9%
COC(=O)c1ccccc1OCCCOc1ccc(C)cc1OC	35.7%	45.6	15.7	x
CCCCCOC(=O)Cc1c(O)c2ccccc2n(C)c1=O	3.98µM*	-12.3	-3.8	2.3%
COc1ccc(NC(=O)c2ccco2)cc1NC(=O)c1ccc(OC(C)C)cc1	-0.8%	x	x	6.1%
COc1ccc2c(c1)c1c(c(=O)n(CCc3ccccc3)c(=O)n1Cc1ccc(Cl)cc1)n2C	-4.6%	x	x	-12.7%
CCC(=NC1CC1)c1c(O)n(C2CCCCC2)c(=O)[nH]c1=O	-26.1%	12.6	10.0	16.0%
O=C(CC(=O)NC1CCCCC1)N/N=C/c1ccccc1[N+](=O)[O-]	-10.4%	46.6*	29.3*	22.9%
COc1ccc(CCC(=O)NC2CC(=O)N(c3ccc(F)cc3)C2)cc1 (stereo not given)	7.4%	x	x	-11.7%
Cc1ccc(SCC(=O)Nc2ccc(N3CCN(C)CC3)c(F)c2)c(C)c1	x	37.2	24.1*	43.7%
Cc1ccccc1CS(=O)(=O)Cc1ccc(C(=O)NCCc2ccc(Cl)cc2)o1	-6.4%	x	x	28.2µM*
Cc1cc2c(c(/C=C/C(=O)c3ccccc3)c1)OC1(C=C2)Oc2ccccc2C(=O)N1C (stereo not given)	-5.0%	-5.0	9.2	25.1µM*
COc1ccc(Cl)cc1NS(=O)(=O)c1c(C)nc2scc(C)n2c1=O	8.0%	x	x	-3.8%
CC(=O)[C@@H]1[C@@H]2C(=O)N(Cc3ccccc3)C(=O)[C@@H]2C2c3ccccc3C=CN21 (stereo not given in full)	44.7µM*	-5.9	-3.3	8.0%
Cc1nc(-c2c(C(F)(F)F)noc2-c2ccc(O)cc2O)cs1	-28.8%	-9.7	-1.6	u
CCN(C(=O)CSc1nc2n[nH]c(C)c2c(=N)n1-c1cccc(OC)c1)c1cccc(C)c1	-32.5%	x	x	u
COc1cc(C(=S)N2CCCC2)ccc1OS(=O)(=O)c1ccc(NC(C)=O)cc1	-1.8%	31.3	3.2	20µM*
CC(=O)c1cc(C#N)c(N(C)Cc2ccccc2)nc1C	5.0%	1.2	18.1	-23.7%
Cc1ccc(C(=O)CNc2cccc([N+](=O)[O-])c2)cc1	6.4%	90.0*	38.2*	57.5%
Cc1ccc2cc(CN(C(=O)c3ccco3)c3ccccc3)c(=O)[nH]c2c1	31.6µM*	30.2	22.8*	1.3%
COc1ccc(-c2c(C)c3ccc(O)c(CN4CCC(C)CC4)c3oc2=O)cc1OC	7.3%	x	x	-2.7%
CCCSCCCNC(=O)c1ccc2c(c1)sc1nc(-c3ccc(OCC)cc3)cn12	11.6%	x	x	-7.3%
Clc1ccccc1OCc1nnc(-c2ccccc2Br)o1	5.8%	120.2*	52.2*	66.2%
SMILES	Sm TGR inh	Shiga inhibitor	CHX counter	FMDV antiviral
Cc1ccc2c(c1)-c1onc(C(=O)N3CCN(c4cc(Cl)ccc4C)CC3)c1CO2	1.8%	x	x	-21.3%
CCOC(=O)c1ccc(-n2c(CN3CCC(C(N)=O)CC3)nc3ccc([N+](=O)[O-])cc3c2=O)cc1	11.2µM*	2.0	7.3	0.3%
Cc1ccc(NC(=O)c2cc3c(=O)n(Cc4ccco4)ccc3nc2C)cc1C	-2.2%	x	x	-19.3%
O=Cc1ccccc1OCCOc1ccccc1C=O	-24.2%	52.2*	34.4*	x
Cn1ncc(Cl)c1C(=O)Nc1cccc(Cl)c1	44.7µM*	7.3	9.7	10.3%
COc1cc(C2CC(c3cccnc3)=NN2c2ccc(F)cc2)cc(OC)c1OC (stereo not given)	-7.9%	3.4	-1.2	-14.2%
Cc1cn(C)c(CC(=O)Nc2cccc(C#N)c2)c1C(=O)O	-2.5%	x	x	-8.0%
Cc1ccc(-n2nnnc2SCC(=O)Nc2ccc(N3CCN(C)CC3)cc2)c(C)c1	-0.2%	-11.0	-0.9	-21.1%
COc1ccc(-c2cc3nc(C)c(CCC(=O)N4CCN(c5ccc(F)cc5)CC4)c(C)n3n2)c(OC)c1	2.2%	x	x	0.0%

Screening data as filed in PubChem.
